Experimental findings from PubChem BioAssay (NCI) are described below.

Assay [1] in a line: NCI Yeast Anticancer Drug Screen. Data for the rad50 strain (AID 155).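 Note: 0% = growth of vehicle-only cultures of the same strain.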 Conditions: S. cerevisiae rad50 strain growth inhibition; at 50.0 µM; hits give high values. The method in brief:
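Compounds were tested on a yeast strain with an engineered DNA damage repair alteration; the reported value is growth inhibition normalised to vehicle treatment.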

Assay [2] can be described thus: NCI Yeast Anticancer Drug Screen. Data for the mec2-1 strain (AID 157). Particulars: S. cerevisiae mec2-1 strain, at 50.0 µM, hits give high values. The gist of the method: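 Compounds were applied to mec2-1 yeast cells. Their growth was then compared with that of vehicle-treated cultures to give growth inhibition.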
Assay [3] in a line: NCI Yeast Anticancer Drug Screen. Data for the sgs1 mgt1 strain (AID 161).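 Note: 0% = growth of cultures given vehicle only.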 Conditions: S. cerevisiae sgs1 mgt1 strain, at 50.0 µM, hits give high values. The method in brief:
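Compounds are added to genetically altered yeast, and growth is compared with cultures given vehicle alone to give percent inhibition.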

Assay [4] is described as follows: NCI Yeast Anticancer Drug Screen. Data for the cln2 rad14 strain (AID 165).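 Note: 0% = growth equal to vehicle treated cultures.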 Conditions: S. cerevisiae cln2 rad14 strain, at 50.0 µM, hits give high values. The gist of the method:
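Strain: cln2 rad14 yeast, altered in cell cycle control and DNA damage repair. Read-out: growth inhibition vs vehicle.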

The nature of assay [5]: NCI Yeast Anticancer Drug Screen. Data for the bub3 strain (AID 167). Conditions: S. cerevisiae bub3 mutant strain, at 50.0 µM, hits give high values. The gist of the method: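 Growth of a checkpoint-deficient yeast mutant is measured after compound exposure. Values represent inhibition relative to vehicle.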
The nature of assay [6]: NCI Yeast Anticancer Drug Screen. Data for the mlh1 rad18 strain (AID 175). Conditions: S. cerevisiae mlh1 rad18 strain growth inhibition; at 50.0 µM; hits give high values. The method in brief:
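A repair-deficient yeast strain is exposed to test compound, and growth is scored relative to vehicle-treated controls.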

The panel holds about 79,000 compounds, 15% with a hit somewhere; the sample as a whole holds those more often. Unmarked numbers belong to inactive results. Activity calls are given as the source filed them. Cut-off read from the data, not from the text of the source: active = growth inhibition above about 70%; inactive = the rest.

Regarding `O=C1/C(=C/c2ccc(O)c(O)c2)CC/C1=C\c1ccc(O)c(O)c1`, the growth inhibition in assay [1] is -18.9%; in assay [2], -23.9%; in assay [3], -21%; in assay [4], 10.9%; in assay [5] it was -16.1%; in assay [6], -22.6%.

As to `O=C1CC2CCCCC2=C1O` (stereo not drawn), the growth inhibition in assay [1] is 18.4%; in assay [2], -11.2%; in assay [3], 14.1%; in assay [4] it was 17.9%; in assay [5] it was -3.1%; in assay [6], 13.8%.

Take `CC(C)c1cc(C(F)(F)F)nc(NNc2nc(C(C)C)cc(C(F)(F)F)n2)n1`: the growth inhibition in assay [1] was -19.6%; in assay [2], -25.1%; in assay [3], -16.5%; in assay [4], -13.2%; in assay [5] it was -15.4%; in assay [6], -34.1%.

On to `CSc1cc(C)c(C#N)c(SC)n1`, for which the growth inhibition in assay [1] is -32.6%; in assay [2], -32.1%; in assay [3], -12.9%; in assay [4], -5.7%; in assay [5] it was 0.05%; in assay [6], -12.4%.

As for `C/C(=N/Nc1ccc([N+](=O)[O-])cc1[N+](=O)[O-])C(CC(C(=O)NCc1ccccc1)/C(C)=N\Nc1ccc([N+](=O)[O-])cc1[N+](=O)[O-])C(=O)NCc1ccccc1` (stereo not drawn), the growth inhibition in assay [1] was 5.25%; in assay [2], -16.5%; in assay [3], -0.1%; in assay [4], -5.05%; in assay [5], 21.1%; in assay [6], 11.8%.

As to `Nc1c(Br)cc2c(c1Br)C(=O)c1ccccc1-2`, the growth inhibition was 3.95% in assay [1]; 8.8% in assay [2]; 23.6% in assay [3]; 8.8% in assay [4]; 15.2% in assay [5]; -0.05% in assay [6].

On to `Cc1cc2c(cc1C)[n+](=O)c(C(=O)CC(=O)C(=O)Nc1ccccc1C(C)C)c(C)n2[O-]`, for which the growth inhibition in assay [1] is -26.4%; in assay [2], -4.75%; in assay [3] it was -51.6%; in assay [4], 13.1%; in assay [5], -14.4%; in assay [6] it was -33.6%.

Regarding `Clc1cnnc(Cl)c1N/N=C/c1ccco1`, the growth inhibition was 11.6% in assay [1]; -0.05% in assay [2]; 13% in assay [3]; -43.2% in assay [4]; -6.7% in assay [5]; -7.55% in assay [6].

For the molecule `CCCC(=O)OCC1OC(n2cc(F)c(=O)[nH]c2=O)C(F)C1OC(=O)CCC` (stereo not drawn), the growth inhibition in assay [1] was -1.45%; in assay [2] it was 15.1%; in assay [3], -5.8%; in assay [4], -13.9%; in assay [5], -2.6%; in assay [6], -7.25%.

As for `O=C(O)CSc1c(Cl)c(=O)oc2ccc(Cl)cc12`, the growth inhibition in assay [1] was 30.3%; in assay [2], -6.6%; in assay [3], 20.2%; in assay [4], -2%; in assay [5], 17%; in assay [6] it was 43.9%.

As to `SC1c2cc(Cl)ccc2-c2c(Cl)cc(Cl)cc21` (stereo not drawn), the growth inhibition was -2.7% in assay [1]; 3.35% in assay [2]; -6.05% in assay [3]; 9.1% in assay [4]; 10.6% in assay [5]; -11.8% in assay [6].

Turning to `CCCCC(Sc1cc(Cl)c(C)cc1S(=O)(=O)Nc1n[nH]c(N)n1)C(=O)OC` (stereo not drawn), the growth inhibition in assay [1] was -4.85%; in assay [2], -12.3%; in assay [3], 50%; in assay [4], 7%; in assay [5], -18.8%; in assay [6] it was 5.75%.

As for `O=C(Nc1ccccc1)/C(N=Nc1ccccc1)=N\Nc1ccccc1`, the growth inhibition in assay [1] was -12.6%; in assay [2], -16.1%; in assay [3] it was -10.4%; in assay [4], -28.4%; in assay [5] it was 6.6%; in assay [6], 19.8%.

For the molecule `Nc1ccc([N+](=O)[O-])cc1F`, the growth inhibition in assay [1] was -18.6%; in assay [2], -9.05%; in assay [3], -9.85%; in assay [4], -20.9%; in assay [5], 3.95%; in assay [6], -0.95%.

In the case of `CC(C)(C#N)OC(=O)c1cc([N+](=O)[O-])cc([N+](=O)[O-])c1`, the growth inhibition in assay [1] was 8.55%; in assay [2] it was 4.45%; in assay [3] it was 13.1%; in assay [4], -14.9%; in assay [5], -9.55%; in assay [6], -2.1%.

As for `Cn1c(=S)c2[nH]c(SCCCc3ccccc3)nc2n(C)c1=O`, the growth inhibition in assay [1] was -19.4%; in assay [2] it was -36%; in assay [3], -5.8%; in assay [4], -32.3%; in assay [5], -25.9%; in assay [6] it was 12.5%.

For the molecule `COC(=O)CC1(O)C=CC(=O)c2ccccc21` (stereo not drawn), the growth inhibition in assay [1] is 2.35%; in assay [2] it was -6.65%; in assay [3], -3.8%; in assay [4], -25.9%; in assay [5], 44%; in assay [6], -5.7%.

On to `Cc1[nH]c(=O)[nH]c(=O)c1-n1nnc2ccccc2c1=O`, for which the growth inhibition was 21.9% in assay [1]; 12.8% in assay [2]; 20.7% in assay [3]; -7.05% in assay [4]; 8.3% in assay [5]; 6.8% in assay [6].

As to `CC(=O)NCC1OC2COC(c3ccccc3)OC2C2N=C(c3ccccc3)OC12` (stereo not drawn), the growth inhibition is -9.45% in assay [1]; 1.3% in assay [2]; 8.5% in assay [3]; 7.8% in assay [4]; 14.8% in assay [5]; 81.8% (active) in assay [6].

On to `COC(=O)C(C(=O)OC)C(c1cccc([N+](=O)[O-])c1)C(N)c1ccccc1` (stereo not drawn), for which the growth inhibition in assay [1] is 15.3%; in assay [2] it was -8.95%; in assay [3], -0.5%; in assay [4] it was 28.2%; in assay [5] it was 32.1%; in assay [6] it was 56.4%.

Consider `CCOC(=O)c1sc(C(=O)OCC)c(O)c1O`, for which the growth inhibition in assay [1] is 97% (active); in assay [2], 95.5% (active); in assay [3], 97.8% (active); in assay [4], 58.4%; in assay [5], 95.7% (active); in assay [6], 97% (active).

As to `CCN(Cc1ccc(CN(CC)C(=O)c2sc3ccccc3c2Cl)cc1)C(=O)c1sc2ccccc2c1Cl`, the growth inhibition in assay [1] is -3.5%; in assay [2], -19.6%; in assay [3] it was -7.35%; in assay [4], -1.4%; in assay [5] it was -11.4%; in assay [6] it was -4.55%.

Turning to `O=C1C(c2ccccc2)=C(c2ccccc2)C(c2ccc(Cc3ccc(C4=C(c5ccccc5)C(=O)C(c5ccccc5)=C4c4ccccc4)cc3)cc2)=C1c1ccccc1`, the growth inhibition in assay [1] was 20.1%; in assay [2] it was 32.4%; in assay [3] it was 16.8%; in assay [4], 14.6%; in assay [5], 15.1%; in assay [6], 26.6%.

Consider `COc1cc(CNc2nc3c(N)cc(C(F)(F)F)cc3nc2-c2ccccc2)cc(OC)c1OC`, for which the growth inhibition is 0.25% in assay [1]; -9.35% in assay [2]; 6.6% in assay [3]; 17.6% in assay [4]; -11.3% in assay [5]; -25.6% in assay [6].

For the molecule `C#CCOCCCC(=O)O`, the growth inhibition was 6.95% in assay [1]; -8.2% in assay [2]; 0.6% in assay [3]; 0.3% in assay [4]; 16.2% in assay [5]; 11.7% in assay [6].

On to `CCCSC(=O)Nc1ccc(Cc2ccc(NC(=O)SCCC)cc2)cc1`, for which the growth inhibition is 2.05% in assay [1]; -17.3% in assay [2]; 16.6% in assay [3]; 21.8% in assay [4]; 16.4% in assay [5]; 14.5% in assay [6].

In the case of `N#C/C1=C(\C#N)CCC2(C#N)C3C=CC(O3)C2(C#N)CC1` (stereo not drawn), the growth inhibition in assay [1] is 14.9%; in assay [2], 12.6%; in assay [3], -0.65%; in assay [4], 13.3%; in assay [5], 8.45%; in assay [6], 23.1%.

Turning to `CC(C)C1CCC2(C)C(CCC3C(C)(CO)CCCC32O)C1` (stereo not drawn), the growth inhibition was -17.2% in assay [1]; -6.85% in assay [2]; 19.5% in assay [3]; 1.45% in assay [4]; 22.1% in assay [5]; 10% in assay [6].

Regarding `CCOC(=O)c1c[nH]c2cc(Cl)cc(OC)c2c1=O`, the growth inhibition is -11.3% in assay [1]; -5.6% in assay [2]; -1% in assay [3]; -32.9% in assay [4]; -7.35% in assay [5]; -17% in assay [6].

For `BrCC1OCC2(CO1)COC(CBr)OC2` (stereo not drawn), the growth inhibition was -11.2% in assay [1]; 11.3% in assay [2]; -7% in assay [3]; -16% in assay [4]; -6% in assay [5]; -13.2% in assay [6].

On to `Cc1cc2c(C)nn(Cc3ccccc3)c2c(C(=O)O)c1C`, for which the growth inhibition in assay [1] was 10.6%; in assay [2] it was 7.05%; in assay [3], 1.15%; in assay [4] it was 2.95%; in assay [5] it was 9.95%; in assay [6], 26.8%.

Regarding `Cc1ccc[nH]c1=O`, the growth inhibition in assay [1] was -9.9%; in assay [2], -15.1%; in assay [3] it was -0.6%; in assay [4], -8.05%; in assay [5], -8.45%; in assay [6] it was 2.4%.

With `O=C(O)c1cc([N+](=O)[O-])ccc1Oc1cccc([N+](=O)[O-])c1`, the growth inhibition in assay [1] was -30.9%; in assay [2], -1.2%; in assay [3], 1.2%; in assay [4] it was 27%; in assay [5], 2.95%; in assay [6] it was -8.25%.

On to `NCCn1[nH]c(=O)c2ncccc2c1=O`, for which the growth inhibition in assay [1] is -59%; in assay [2], -27.6%; in assay [3], -4.45%; in assay [4] it was -49.1%; in assay [5] it was -6.6%; in assay [6] it was -14.9%.

For `O=c1[nH]c(=O)n(COC(CO)CO)cc1-c1ccccc1`, the growth inhibition was -24.4% in assay [1]; -31.8% in assay [2]; 2.65% in assay [3]; -4.15% in assay [4]; -18.4% in assay [5]; -19.9% in assay [6].

For `O=C(O)C(Sc1ccccc1)c1ccccc1` (stereo not drawn), the growth inhibition in assay [1] is 0.8%; in assay [2], -8.2%; in assay [3], -0.05%; in assay [4], -32.4%; in assay [5], -21.9%; in assay [6] it was -21.6%.

In the case of `Cc1nc(C)c(N2CCN(S(N)(=O)=O)CC2)c(=O)[nH]1`, the growth inhibition was -70.3% in assay [1]; -26.9% in assay [2]; -30.8% in assay [3]; 6.6% in assay [4]; 3.4% in assay [5]; -21.8% in assay [6].

`CC1(C)C2(SCCS2)C(C)(C)C12SCCS2`: the growth inhibition in assay [1] is 22.9%; in assay [2], 3.05%; in assay [3], 17.9%; in assay [4], 3.75%; in assay [5], 11.4%; in assay [6], 5.4%.
